PubChem BioAssay
Results filed as inconclusive are left out. Calls of active or inactive are those of the source.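 How the source made its calls, unless noted: active means normalized viability below 100% at a tested concentration; inactive means the rest.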

Tests used:
[1] = growth inhibition of DIPG glioma cells, dose response, cell-based, SU-DIPG-XVII, MIPE5.0, CellTiter-Glo, qHTS (AID 1347060; cut-off not given, nearly all actives have AC50 up to about 26 µM;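 on AC50: cells exposed to compound for 48 hours before viability readout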); settings: SU-DIPG-XVII viability, CellTiter-Glo ATP luminescence
[2] = growth inhibition of DIPG glioma cells, dose response, cell-based, JHH-DIPG-1, MIPE4.0, CellTiter-Glo, qHTS (AID 1347062; cut-off not given, nearly all actives have AC50 up to about 27 µM;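 on AC50: cells exposed to compound for two days before readout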); settings: JHH-DIPG-1 viability, CellTiter-Glo ATP luminescence
[3] = growth inhibition of DIPG glioma cells, dose response, cell-based, SU-DIPG-XIII, MIPE5.0, CellTiter-Glo, qHTS (AID 1347064; cut-off not given, nearly all actives have AC50 up to about 23 µM;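 on AC50: cells exposed to compound for 48 hours before the viability read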); settings: SU-DIPG-XIII viability, CellTiter-Glo ATP luminescence
[4] = viability loss in pontine glioma line – cell-based, SU-DIPG-XXV, MIPE5.0, CellTiter-Glo, qHTS, dose response (AID 1347065; cut-off not given, nearly all actives have AC50 up to about 26 µM;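 further: cells exposed to compound for 48 hours before ATP readout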); settings: CellTiter-Glo ATP luminescence
[5] = SU-DIPG-VI glioma cell viability, MIPE4.0 library, CellTiter-Glo luminescence, qHTS (AID 1347066; cut-off not given, nearly all actives have AC50 up to about 30 µM;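 further: cells exposed to compound for 48 hours before readout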); settings: CellTiter-Glo ATP luminescence
[6] = JHH-DIPG-1 glioma cell viability, MIPE5.0 library, CellTiter-Glo luminescence, qHTS (AID 1347067; cut-off not given, nearly all actives have AC50 up to about 26 µM;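 further: cells exposed to compound for 48 hours before readout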); settings: JHH-DIPG-1 glioma viability, CellTiter-Glo ATP luminescence
[7] = SU-DIPG-XXV glioma cell viability, MIPE5.0 library, qHTS (AID 1347068; cut-off not given, nearly all actives have IC50 up to about 30 µM;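 on IC50: cells exposed to compound for 48 hours before viability readout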)
[8] = sensitizers of A549 cells to miR-34 induction, primary screen, imaging, A549 dox-inducible miR-34, nuclei and caspase counts (AID 1347080;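 active means compounds whose cell count with miR-34 switched on is under 0.7 times the count with it off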); settings: A549 miR-34 inducible, Hoechst nuclei count, 48 h
[9] = survival rescue of mitochondrial mutant cells in low glucose, primary screen, MELAS cybrids, Rieske KO mouse fibroblasts, CellTiter-Glo (AID 1508586;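 active means mean z-score across replicates of 1.96 or higher in either the MELAS or the Rieske mutant cell line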;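 further: z relative to plate mean and SD of compound and empty wells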)
[10] = ovarian cancer cell viability with rucaparib, profiling panel, oncology-focused library, rucaparib conditional (AID 1508598); settings: patient-derived ovarian cancer cells, CellTiter-Glo viability, 144 h, stronger effect = lower value
[11] = modifiers of HSF1 nuclear foci, imaging, Selleck Cancer Library (AID 1347162; in the data active means plate-normalised HSF1 focus index below about 0.46); settings: human cells, at 10 µM; SSMD: measured here: HSF1 foci SSMD mean; cell count: measured here: cell number; plate-normalised HSF1 focus index: stronger effect = lower value
[12] = stronger effect = lower value, cell number ratio, induced over uninduced
[13] = measured here: relative caspase fold change +Dox/-Dox
[14] = measured here: total cells with miR-34 induction, stronger effect = lower value
[15] = measured here: total cells without miR-34 induction
[16] = MELAS cybrid survival, CellTiter-Glo 48 h, stronger effect = higher value
[17] = Rieske KO mouse fibroblast survival, CellTiter-Glo 72 h
[18] = at 0.000305 µM, OCI-C5x cells, with rucaparib 10 µM, 100% = cells with rucaparib alone
[19] = at 0.000305 µM, OCI-C5x cells, without rucaparib
[20] = at 0.000305 µM, OCI-P5x cells, with rucaparib 20 µM, 100% = cells with rucaparib alone
[21] = at 0.000305 µM, OCI-P5x cells, without rucaparib
[22] = at 0.00122 µM, OCI-C5x cells, with rucaparib 10 µM, 100% = cells with rucaparib alone
[23] = at 0.00122 µM, OCI-C5x cells, without rucaparib
[24] = at 0.00122 µM, OCI-P5x cells, with rucaparib 20 µM, 100% = cells with rucaparib alone
[25] = at 0.00122 µM, OCI-P5x cells, without rucaparib
[26] = at 0.00488 µM, OCI-C5x cells, with rucaparib 10 µM, 100% = cells with rucaparib alone
[27] = at 0.00488 µM, OCI-C5x cells, without rucaparib
[28] = at 0.00488 µM, OCI-P5x cells, with rucaparib 20 µM, 100% = cells with rucaparib alone
[29] = at 0.00488 µM, OCI-P5x cells, without rucaparib
[30] = at 0.0195 µM, OCI-C5x cells, with rucaparib 10 µM, 100% = cells with rucaparib alone
[31] = at 0.0195 µM, OCI-C5x cells, without rucaparib
[32] = at 0.0195 µM, OCI-P5x cells, with rucaparib 20 µM, 100% = cells with rucaparib alone
[33] = at 0.0195 µM, OCI-P5x cells, without rucaparib
[34] = at 0.0781 µM, OCI-C5x cells, with rucaparib 10 µM, 100% = cells with rucaparib alone
[35] = at 0.0781 µM, OCI-C5x cells, without rucaparib
[36] = at 0.0781 µM, OCI-P5x cells, with rucaparib 20 µM, 100% = cells with rucaparib alone
[37] = at 0.0781 µM, OCI-P5x cells, without rucaparib
[38] = at 0.313 µM, OCI-C5x cells, with rucaparib 10 µM, 100% = cells with rucaparib alone
[39] = at 0.313 µM, OCI-C5x cells, without rucaparib
[40] = at 0.313 µM, OCI-P5x cells, with rucaparib 20 µM, 100% = cells with rucaparib alone
[41] = at 0.313 µM, OCI-P5x cells, without rucaparib
[42] = at 1.25 µM, OCI-C5x cells, with rucaparib 10 µM, 100% = cells with rucaparib alone
[43] = at 1.25 µM, OCI-C5x cells, without rucaparib
[44] = at 1.25 µM, OCI-P5x cells, with rucaparib 20 µM, 100% = cells with rucaparib alone
[45] = at 1.25 µM, OCI-P5x cells, without rucaparib
[46] = at 5 µM, OCI-C5x cells, with rucaparib 10 µM, 100% = cells with rucaparib alone
[47] = at 5 µM, OCI-C5x cells, without rucaparib
[48] = at 5 µM, OCI-P5x cells, with rucaparib 20 µM, 100% = cells with rucaparib alone
[49] = at 5 µM, OCI-P5x cells, without rucaparib

CN(C(=O)c1ccc(F)cc1C(F)(F)F)C1CCN(c2nnc(-c3ccnn3C)c3ccccc23)CC1
inactive: outcome [1] | outcome [2] | outcome [3] | outcome [4] | outcome [5] | outcome [6] | outcome [7]

Cc1ccc(S(=O)(=O)Nc2nc3ccccc3nc2Nc2ccc3nsnc3c2)cc1
3480: cell count [8, 14]
3940: cell count [8, 15]
active: AC50 [2] 0.512 µM | viability [10, 39] 74.9% | viability [10, 48] 95.1%
inactive: outcome [1] | outcome [3] | outcome [6] | outcome [7] | fold change [8, 12] 0.883 | z-score [9, 16] -0.561 | viability [10, 18] 107% | viability [10, 19] 120% | viability [10, 20] 124% | viability [10, 21] 116% | viability [10, 22] 122% | viability [10, 23] 132% | viability [10, 24] 131% | viability [10, 25] 117% | viability [10, 26] 112% | viability [10, 27] 130% | viability [10, 28] 125% | viability [10, 29] 115% | viability [10, 30] 123% | viability [10, 31] 132% | viability [10, 32] 120% | viability [10, 33] 108% | viability [10, 34] 122% | viability [10, 35] 124% | viability [10, 36] 125% | viability [10, 37] 110% | viability [10, 38] 112% | viability [10, 40] 117% | viability [10, 41] 106% | viability [10, 42] 115% | viability [10, 43] 121% | viability [10, 44] 110% | viability [10, 45] 105% | viability [10, 46] 107% | viability [10, 47] 117% | viability [10, 49] 102%
1.38: fold change [8, 13]
0.136: z-score [9, 17]

Cc1cnc(Nc2ccc(OCCN3CCCC3)cc2)nc1Nc1cccc(S(=O)(=O)NC(C)(C)C)c1
active: AC50 [1] 1.05 µM | AC50 [3] 5.9 µM | AC50 [4] 3.72 µM | AC50 [6] 5.25 µM | IC50 [7] 7.42 µM | z-score [9, 16] 1.98 | viability [10, 20] 98.4% | viability [10, 24] 99.3% | viability [10, 32] 95.4% | viability [10, 36] 99.2% | viability [10, 40] 81.7% | viability [10, 41] 96.3% | viability [10, 42] 93.7% | viability [10, 43] 84.4% | viability [10, 44] 78% | viability [10, 45] 88.7% | viability [10, 46] 2.62% | viability [10, 47] 55.3% | viability [10, 48] 1.43% | viability [10, 49] 2%
inactive: outcome [2] | outcome [5] | fold change [8, 12] 1.01 | plate-normalised HSF1 focus index [11] 1.11 | viability [10, 18] 104% | viability [10, 19] 124% | viability [10, 21] 110% | viability [10, 22] 113% | viability [10, 23] 121% | viability [10, 25] 109% | viability [10, 26] 112% | viability [10, 27] 125% | viability [10, 28] 102% | viability [10, 29] 109% | viability [10, 30] 107% | viability [10, 31] 121% | viability [10, 33] 112% | viability [10, 34] 106% | viability [10, 35] 122% | viability [10, 37] 105% | viability [10, 38] 105% | viability [10, 39] 113%
-3.31: z-score [9, 17]
2480: cell count [8, 14]
2450: cell count [8, 15]
1.95: fold change [8, 13]
1.73: SSMD [11]
6980: cell count [11]
